Data taken from PubChem BioAssay (EPA / NIEHS).
Calls of active or inactive are those of the source. The calls were made as follows: active = hit-call score of the fitted dose curve at least 0.9, where 1 is the maximum; inactive = score below 0.9.

What follows are compounds tested on Cytochrome P450 (CYP24A1), CYP24A1 (gene 1591) (assay: LTEA_HepaRG_CYP24A1: Life Technologies and Expression Analysis (LTEA) Assay for Cytochrome P450 (CYP24A1) using HepaRG (AID 2283478)). Settings: mRNA level, 48 h; actives raise or lower the signal.
Experimental: LTEA_HepaRG is a cell based, multiplexed-readout assay that uses HepaRG, a human liver cell line, with measurements taken at 48 hours after chemical dosing on a 96-well plate.LTEA_HepaRG_CYP24A1 is one of 102 assay component(s) measured in the LTEA HepaRG cell culture assay. It is a marker of NR mediated metabolism.Data from the assay component LTEA_HepaRG_CYP24A1 was analyzed into 1 endpoint. This assay endpoint, LTEA_HepaRG_CYP24A1, was analyzed with bidirectional fitting relative to DMSO as the negative control and baseline of activity. Using a type of inducible reporter, measures of mRNA induction for gain or loss-of-signal activity can be used to understand regulation of transcription factor activity. To generalize the intended target to other relatable targets, this assay endpoint is annotated to the cyp intended target family, where the subfamily is xenobiotic metabolism.
A total of 1060 chemcials from the ToxCast library were tested in eight-point concentration-response experiments. Cell culture and cytotoxicity assays were conducted at Thermo Fisher Scientific's Custom Services facility (Madison, WI). A single lot of human HepaRG cells (Thermo Fisher Scientific, Frederick, MD) was used for the cell culture experiments. 96-well format collagen type I coated plates of human HepaRG cells were prepared using established methods. Briefly, cryopreserved HepaRG cells were thawed, plated at a density of approximately 100,000 cells/well in HepaRG Thaw, Plate, and General Purpose media (HPRG770, Thermo Fisher Scientific), and incubated for 48 hours. 0.5% DMSO was selected as vehicle control to balance the requisite need of DMSO in HepaRG cultures to maintain differentiation (for example, baseline metabolism, proportions of hepatocytes vs. cholangiocytes), while enabling further hepatic receptor pathway activation (for example, PXR and CAR) in response to chemical exposure. 48 hours after plating, the culture medium was replaced with HepaRG Serum-Free Incudtion Media. Cells were exposed to each test chemical in duplicate and maintained in CO2 incubators for another 48 hours. Chemical plates were thawed to room temperature and 200x concentrations of treatment groups were prepared. 8-point conentration-reponse curves were made with the highest exposure at 100 uM, followed by half-log dilutions, all in 0.5% DMSO. Each test plate contained variouse controls, induction positive controls (1mM phenobarbital), cytotoxicity positive controls ([…] aflatoxin B1), vehicle controls (0.5% DMSO), and total lysis controls (0.5% DMSO). Cell morphology images were taken using an Essen IncuCyte FLR automated microscope, with six 96-well plates imaged in about 24 minutes. Images were captured and exported and JPEG files. Spent culture media was transfered to black-well plates for the LDH assay, and remaining media was sorted at -80 C for later use. Cells were treated with RLT buffer and frozen until shipped for gene expression analysis. Total RNA was isolated from the cell suspension in 75 uL of Buffer RLT (Qiagen, Germantown, MD 20874) by Quintiles/Expression Analysis (Durham, NC) using a custom isolation procedure. Total RNA from each plate well was transferred to a preamplification plate. Fluidigm's 96.96 Dynamic ArrayTM (Fluidigm, Amsterdam, the Netherlands) technology was used for gene expression analyses by quantitative reverse transcription polymerase chain reaction (qRT-PCR, performed by Quintiles/Expression Analysis, Durham, NC)89. Standard TaqManTM Assays (Applied Biosystems/ThermoFisher Scientific, Foster City, CA) were used to assess the expression of 93 genes selected based on their selectivity and sensitivity to important hepatic receptors known to be modulated by environmental chemicals; importance in human hepatocyte functionality; and hepatotoxicity. […]

outcome, inactive:
Oc1ccccc1O, Cc1cn([C@H]2C=C[C@@H](CO)O2)c(=O)[nH]c1=O, CC(COCC(C)OC(=O)c1ccccc1)OC(=O)c1ccccc1 (stereo not given), CN(C)C(=O)NC1(c2ccccc2)CCN(CC[C@@]2(c3ccc(F)c(F)c3)CN(C(=O)c3ccccc3)CCO2)CC1, CC1(C)C(=O)NC(=O)N1CO, CC(C)NCC(O)c1ccc(O)c(O)c1 (stereo not given), C/C=C/C=C/C(=O)O, O=C1NC(=O)C(c2ccccc2)(c2ccccc2)N1, CCC(C)N(C)C(=O)c1cc2ccccc2c(-c2ccccc2Cl)n1 (stereo not given), Cc1cc(Cc2ccc(N)c(C)c2)ccc1N, CC1=C(C)S(=O)(=O)CCS1(=O)=O, c1ccc2occc2c1, NCCOCCOCCN, CC(C)(O)c1ccc(CNC(=O)c2cccnc2Oc2ccc(F)cc2)cc1, O=NO, CC(=O)S[C@H](C(=O)N[C@H]1Cc2ccccc2[C@H]2CCC[C@@H](C(=O)O)N2C1=O)C(C)C, CCCCCCC(C=O)=Cc1ccccc1, CCCCC(CC)COP(=O)(OCC(CC)CCCC)OCC(CC)CCCC (stereo not given), CCCCC(CC)CO (stereo not given), O=C(Oc1ccccc1)c1cccc(C(=O)Oc2ccccc2)c1, O=Cc1ccccc1C=O, CN(C)C(=O)NC1(c2ccccc2)CCN(CCC[C@]2(c3ccc(Cl)c(Cl)c3)CCCN(C(=O)c3ccccc3)C2)CC1, CCc1cc(C2=C(C(=O)O)N(c3ccccc3C(F)(F)F)S(=O)(=O)c3ccccc32)cc2c1OCO2, CCCCc1nc2cccnc2n1Cc1ccc(-c2ccccc2-c2nnn[nH]2)cc1, CC(=O)OC1CC(C)OC(C)O1 (stereo not given), O=C(O)c1[nH]n(-c2ccc(S(=O)(=O)O)cc2)c(=O)c1N=Nc1ccc(S(=O)(=O)O)cc1, CCc1nc(N)nc(N)c1-c1ccc(Cl)cc1, Cc1ccc(-c2cc(C(F)(F)F)nn2-c2ccc(S(N)(=O)=O)cc2)cc1, CCOCCOCCO, CCCC[C@H]1CN(CC2CCOCC2)C(=O)OC12CCN(C1(C)CCN(C(=O)c3c(C)ncnc3C)CC1)CC2, COC(=O)[C@H]1[C@H]2C[C@@H]3c4[nH]c5cc(OC)ccc5c4CCN3C[C@H]2C[C@@H](OC(=O)c2cc(OC)c(OC)c(OC)c2)[C@@H]1OC, CCCCOC(=O)CCCCC(=O)OCCCC, CC(C)c1cccc(C(C)C)c1NC(=O)NS(=O)(=O)c1cc(C(C)(C)O)co1, NC1CCCCC1, OCC(CO)n1cnc(-c2ccc(F)cc2)c1-c1ccnc(Oc2ccccc2)n1, O=C(O)CC(O)(CC(=O)O)C(=O)O, S=c1[nH]c2ccccc2s1, NC(=Nc1ccccc1)Nc1ccccc1, CSc1ccc(Oc2ccc(S(N)(=O)=O)cc2CN(C)C)cc1C, C#CC(O)C(CC)CCCC (stereo not given)
